Test results: the supplement of paper PMC10849652
About 7,900 targets were measured; listed, in parts, are those with a hit and a random draw of the rest. About 0.6% of all pairs of compound and target were hits. A number with no mark means an inactive call.

Columns and labels:
Test in all cases: log2 fold change, soluble protein after heating vs DMSO (PISA); higher = thermal stabilisation; K562 cells, 10 uM, 30 min; active = over 0.2 and 3.5 SD of the protein, either way, in both replicates (recomputed)
[1] = compound: Cc1ccc(NC(=O)c2ccc(CN3CC[C@H](N(C)C)C3)c(C(F)(F)F)c2)cc1Nc1nccc(-c2cncnc2)n1 [bafetinib]
Outline: (§1)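 For each measurement, 10 μM compound was applied for 30 min to K562 cells at 2×10^6 cells/mL. Aliquots were heated for 3 min across 48°C-58°C, pooled, and extracted in PBS with 0.5% NP-40 at 4°C; the supernatant after 21,000xg for 90 min was soluble protein. This was quantified by TMTpro 16plex LC-MS/MS with channel sums equalised, and thermal stability was reported relative to control samples from duplicates, on a log2 fold-change scale.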

[2] = compound: Cc1cccc(CC(=O)N2CCc3c2ccc(-c2cn(C)c4ncnc(N)c24)c3F)n1
Outline: as §1

[3] = compound: Cc1cn(-c2cc(NC(=O)c3ccc(C)c(Nc4nccc(-c5cccnc5)n4)c3)cc(C(F)(F)F)c2)cn1 [nilotinib]
Outline: as §1

[4] = compound: Cc1nc(Nc2n[nH]c3c2CN(C(=O)N[C@H](CN(C)C)c2ccccc2)C3(C)C)c2sccc2n1
Outline: as §1

[5] = compound: Cc1nc(Nc2ncc(C(=O)Nc3c(C)cccc3Cl)s2)cc(N2CCN(CCO)CC2)n1 [dasatinib]
Outline: as §1

[6] = compound: Cc1ncc(-c2ccnc(Nc3ccc(S(C)(=O)=O)cc3)n2)n1C(C)C
Outline: as §1

[7] = compound: Cn1cc(-c2ccc3c(c2)CCN3C(=O)Cc2cccc(C(F)(F)F)c2)c2c(N)ncnc21
Outline: as §1

[8] = compound: Cn1cc(-c2ccc3nnc(C(F)(F)c4ccc5ncccc5c4)n3n2)cn1
Outline: as §1

[9] = compound: Cn1cncc1[C@@](N)(c1ccc(Cl)cc1)c1ccc2c(c1)c(-c1cccc(Cl)c1)cc(=O)n2C [tipifarnib]
Outline: as §1

[10] = compound: FC(F)(F)c1ccc(/C=C/c2nc(COc3ccc(CCCCn4ccnn4)cc3)co2)cc1 [mubritinib]
Outline: as §1

[11] = compound: NC(=O)Nc1cc(-c2cccc(F)c2)sc1C(=O)N[C@H]1CCCNC1
Outline: as §1

[12] = compound: NC(=O)c1cnc(N[C@@H]2CCCC[C@@H]2N)nc1Nc1cccc(-n2nccn2)c1
Outline: as §1

[13] = compound: NC1(c2ccc(-c3nc4ccn5c(=O)[nH]nc5c4cc3-c3ccccc3)cc2)CCC1
Outline: as §1

[14] = compound: NCC(=O)Nc1ccc(-n2nc(C(F)(F)F)cc2-c2ccc3c(ccc4ccccc43)c2)cc1
Outline: as §1

[15] = compound: Nc1ccccc1NC(=O)c1ccc(CNC(=O)OCc2cccnc2)cc1 [entinostat]
Outline: as §1

[16] = compound: O=C(CCCCCCC(=O)Nc1ccccc1)NO [vorinostat]
Outline: as §1

[17] = compound: O=C(CCCCCCNC(=O)c1cnc(N(c2ccccc2)c2ccccc2Cl)nc1)NO [citarinostat]
Outline: as §1

[18] = compound: O=C(O)c1ccc2c(c1)nc(Nc1cccc(Cl)c1)c1ccncc12 [silmitasertib]
Outline: as §1

[19] = compound: O=C1NC(=O)C(c2cnc3ccccn23)=C1c1cn2c3c(cc(F)cc13)CN(C(=O)N1CCCCC1)CC2
Outline: as §1

[20] = compound: c1cc(OCCN2CCCCC2)cc(-c2n[nH]c3ccc(-c4nnc[nH]4)cc23)c1
Outline: as §1

UniProt Q6NUM9, sequence (Q6NUM9 whole entry, looked up): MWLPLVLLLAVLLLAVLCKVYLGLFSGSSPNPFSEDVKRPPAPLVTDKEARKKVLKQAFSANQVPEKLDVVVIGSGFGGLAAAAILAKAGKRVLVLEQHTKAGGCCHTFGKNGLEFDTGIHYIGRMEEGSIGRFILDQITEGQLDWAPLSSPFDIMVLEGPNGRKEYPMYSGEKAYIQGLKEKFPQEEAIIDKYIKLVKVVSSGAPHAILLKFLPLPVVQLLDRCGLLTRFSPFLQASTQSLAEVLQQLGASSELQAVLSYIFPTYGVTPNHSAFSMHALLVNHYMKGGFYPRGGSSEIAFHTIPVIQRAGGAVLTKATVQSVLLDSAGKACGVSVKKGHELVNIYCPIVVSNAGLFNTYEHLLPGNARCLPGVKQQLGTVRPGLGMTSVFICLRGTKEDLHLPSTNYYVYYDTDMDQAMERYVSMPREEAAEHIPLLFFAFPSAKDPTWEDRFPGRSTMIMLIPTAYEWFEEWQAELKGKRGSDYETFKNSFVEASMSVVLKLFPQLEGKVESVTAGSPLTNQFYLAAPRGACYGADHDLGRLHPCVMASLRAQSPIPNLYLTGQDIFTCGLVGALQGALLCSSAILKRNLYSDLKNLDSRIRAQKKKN
UniProt O95716, sequence (O95716 whole entry, looked up): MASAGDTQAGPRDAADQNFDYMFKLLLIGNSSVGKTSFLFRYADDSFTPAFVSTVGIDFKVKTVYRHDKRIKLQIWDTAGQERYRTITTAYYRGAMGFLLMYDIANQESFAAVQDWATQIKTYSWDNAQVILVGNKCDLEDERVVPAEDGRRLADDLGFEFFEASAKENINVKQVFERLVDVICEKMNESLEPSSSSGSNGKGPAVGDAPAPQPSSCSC
UniProt Q9BWJ5, sequence (Q9BWJ5 whole entry, looked up): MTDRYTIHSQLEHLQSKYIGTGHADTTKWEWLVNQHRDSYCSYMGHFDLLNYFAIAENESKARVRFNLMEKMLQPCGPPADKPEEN
UniProt Q9Y3L5, sequence (Q9Y3L5 whole entry, looked up): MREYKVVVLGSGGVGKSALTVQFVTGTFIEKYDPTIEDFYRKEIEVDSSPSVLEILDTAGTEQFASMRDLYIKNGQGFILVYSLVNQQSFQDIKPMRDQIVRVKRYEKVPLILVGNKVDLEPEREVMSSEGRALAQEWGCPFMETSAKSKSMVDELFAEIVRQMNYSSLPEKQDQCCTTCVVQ
UniProt Q96NL6, sequence (Q96NL6 whole entry, looked up): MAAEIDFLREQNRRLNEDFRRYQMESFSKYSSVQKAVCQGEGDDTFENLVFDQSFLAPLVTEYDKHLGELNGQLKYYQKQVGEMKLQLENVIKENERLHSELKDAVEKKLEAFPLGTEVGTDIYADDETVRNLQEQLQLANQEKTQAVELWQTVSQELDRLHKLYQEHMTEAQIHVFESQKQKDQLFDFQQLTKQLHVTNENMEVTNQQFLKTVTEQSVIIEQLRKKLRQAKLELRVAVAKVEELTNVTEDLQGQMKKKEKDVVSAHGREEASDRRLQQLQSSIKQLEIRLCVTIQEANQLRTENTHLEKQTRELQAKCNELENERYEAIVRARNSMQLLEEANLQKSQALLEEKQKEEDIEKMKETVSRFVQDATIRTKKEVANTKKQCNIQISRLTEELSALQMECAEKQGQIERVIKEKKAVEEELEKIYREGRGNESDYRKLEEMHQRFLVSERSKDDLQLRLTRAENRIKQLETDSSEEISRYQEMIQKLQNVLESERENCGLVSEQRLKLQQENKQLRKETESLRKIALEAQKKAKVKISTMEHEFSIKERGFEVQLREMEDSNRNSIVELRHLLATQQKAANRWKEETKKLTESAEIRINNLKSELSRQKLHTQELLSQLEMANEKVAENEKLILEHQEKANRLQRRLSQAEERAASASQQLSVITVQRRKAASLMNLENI
UniProt P61586, sequence (P61586 whole entry, looked up): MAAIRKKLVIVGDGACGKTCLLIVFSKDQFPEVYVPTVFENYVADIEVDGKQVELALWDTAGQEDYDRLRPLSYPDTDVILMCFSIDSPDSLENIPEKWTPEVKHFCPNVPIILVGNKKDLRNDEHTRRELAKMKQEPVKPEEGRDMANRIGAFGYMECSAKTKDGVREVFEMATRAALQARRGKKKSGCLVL
UniProt Q5PRF9, sequence (Q5PRF9 whole entry, looked up): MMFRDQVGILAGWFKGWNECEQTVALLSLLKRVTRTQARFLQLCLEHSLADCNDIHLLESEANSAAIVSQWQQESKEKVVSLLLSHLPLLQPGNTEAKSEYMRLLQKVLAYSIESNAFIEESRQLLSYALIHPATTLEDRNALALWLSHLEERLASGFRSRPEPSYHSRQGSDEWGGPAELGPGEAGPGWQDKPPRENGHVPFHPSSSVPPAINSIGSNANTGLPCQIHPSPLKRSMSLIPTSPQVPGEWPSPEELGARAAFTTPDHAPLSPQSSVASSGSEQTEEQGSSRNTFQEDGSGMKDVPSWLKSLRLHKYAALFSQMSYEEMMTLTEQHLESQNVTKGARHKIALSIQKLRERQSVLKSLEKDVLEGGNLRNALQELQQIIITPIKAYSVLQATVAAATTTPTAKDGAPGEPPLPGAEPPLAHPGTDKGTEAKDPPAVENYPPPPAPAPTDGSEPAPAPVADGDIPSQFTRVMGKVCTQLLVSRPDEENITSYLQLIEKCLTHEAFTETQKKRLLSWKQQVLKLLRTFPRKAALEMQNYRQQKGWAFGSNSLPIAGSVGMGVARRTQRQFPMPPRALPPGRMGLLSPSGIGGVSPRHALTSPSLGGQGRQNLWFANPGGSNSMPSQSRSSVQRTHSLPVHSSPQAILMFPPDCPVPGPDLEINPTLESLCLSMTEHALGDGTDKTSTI
UniProt Q96DM3, sequence (Q96DM3 whole entry, looked up): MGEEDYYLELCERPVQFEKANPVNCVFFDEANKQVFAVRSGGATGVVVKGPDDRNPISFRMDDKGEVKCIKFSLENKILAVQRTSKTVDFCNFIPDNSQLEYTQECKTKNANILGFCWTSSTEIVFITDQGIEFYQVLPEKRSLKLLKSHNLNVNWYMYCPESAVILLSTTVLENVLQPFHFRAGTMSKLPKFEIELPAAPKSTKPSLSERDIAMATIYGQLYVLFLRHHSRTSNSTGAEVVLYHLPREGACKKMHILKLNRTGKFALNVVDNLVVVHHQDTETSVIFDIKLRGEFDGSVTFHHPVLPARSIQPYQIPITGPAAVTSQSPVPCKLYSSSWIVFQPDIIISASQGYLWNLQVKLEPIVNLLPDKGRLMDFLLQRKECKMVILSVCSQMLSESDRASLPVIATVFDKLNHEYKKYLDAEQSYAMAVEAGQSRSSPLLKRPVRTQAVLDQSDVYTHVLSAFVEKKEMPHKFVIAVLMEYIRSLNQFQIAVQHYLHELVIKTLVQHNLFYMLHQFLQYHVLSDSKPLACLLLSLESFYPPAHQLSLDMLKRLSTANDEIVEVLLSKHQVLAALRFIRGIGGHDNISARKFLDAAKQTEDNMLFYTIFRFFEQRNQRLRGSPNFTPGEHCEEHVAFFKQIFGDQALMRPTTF
UniProt Q9NTJ5, sequence (Q9NTJ5 whole entry, looked up): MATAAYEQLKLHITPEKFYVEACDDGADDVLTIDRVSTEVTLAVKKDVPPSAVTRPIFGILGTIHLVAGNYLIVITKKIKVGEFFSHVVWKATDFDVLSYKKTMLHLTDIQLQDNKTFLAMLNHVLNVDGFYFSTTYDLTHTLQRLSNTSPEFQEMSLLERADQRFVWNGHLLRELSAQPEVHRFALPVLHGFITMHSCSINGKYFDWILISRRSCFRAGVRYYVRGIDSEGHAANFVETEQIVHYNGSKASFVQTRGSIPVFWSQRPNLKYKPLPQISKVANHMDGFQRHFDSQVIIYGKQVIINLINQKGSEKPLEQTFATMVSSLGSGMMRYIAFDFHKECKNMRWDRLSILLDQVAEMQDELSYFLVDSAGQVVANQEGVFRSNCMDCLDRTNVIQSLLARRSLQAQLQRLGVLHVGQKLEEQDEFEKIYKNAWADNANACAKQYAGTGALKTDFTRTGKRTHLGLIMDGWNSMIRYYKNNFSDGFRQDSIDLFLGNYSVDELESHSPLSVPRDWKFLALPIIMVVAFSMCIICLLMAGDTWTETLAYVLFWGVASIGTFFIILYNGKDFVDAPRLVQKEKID
UniProt Q96EU6, sequence (Q96EU6 whole entry, looked up): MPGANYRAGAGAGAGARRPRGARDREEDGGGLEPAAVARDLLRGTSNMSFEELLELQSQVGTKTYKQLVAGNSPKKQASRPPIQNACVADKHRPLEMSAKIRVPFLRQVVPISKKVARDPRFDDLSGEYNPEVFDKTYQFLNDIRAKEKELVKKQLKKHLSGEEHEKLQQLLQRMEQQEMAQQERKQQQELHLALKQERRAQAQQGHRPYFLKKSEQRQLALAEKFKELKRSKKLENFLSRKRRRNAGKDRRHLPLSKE
UniProt Q8IZE3, sequence (Q8IZE3 whole entry, looked up): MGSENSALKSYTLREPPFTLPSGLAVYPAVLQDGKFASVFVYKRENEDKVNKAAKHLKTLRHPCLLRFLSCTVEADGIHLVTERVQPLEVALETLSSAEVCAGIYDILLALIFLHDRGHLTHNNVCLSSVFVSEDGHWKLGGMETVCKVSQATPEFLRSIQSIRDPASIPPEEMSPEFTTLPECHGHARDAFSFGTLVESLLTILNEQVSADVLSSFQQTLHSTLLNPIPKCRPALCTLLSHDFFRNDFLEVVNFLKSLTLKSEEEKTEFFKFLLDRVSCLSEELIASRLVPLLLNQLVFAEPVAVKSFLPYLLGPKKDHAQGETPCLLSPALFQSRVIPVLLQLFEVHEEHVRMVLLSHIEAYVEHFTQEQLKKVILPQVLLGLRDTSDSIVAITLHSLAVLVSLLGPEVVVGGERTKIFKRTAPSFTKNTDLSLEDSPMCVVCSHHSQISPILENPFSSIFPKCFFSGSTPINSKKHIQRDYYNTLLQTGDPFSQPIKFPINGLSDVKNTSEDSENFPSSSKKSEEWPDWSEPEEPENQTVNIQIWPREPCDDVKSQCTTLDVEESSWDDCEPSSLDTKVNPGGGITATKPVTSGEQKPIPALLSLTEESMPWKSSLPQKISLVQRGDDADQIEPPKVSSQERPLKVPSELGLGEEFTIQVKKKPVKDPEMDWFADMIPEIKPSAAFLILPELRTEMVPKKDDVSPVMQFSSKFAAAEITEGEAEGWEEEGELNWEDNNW

Target | log2 fold change [1] | log2 fold change [2] | log2 fold change [3] | log2 fold change [4] | log2 fold change [5] | log2 fold change [6] | log2 fold change [7] | log2 fold change [8] | log2 fold change [9] | log2 fold change [10] | log2 fold change [11] | log2 fold change [12] | log2 fold change [13] | log2 fold change [14] | log2 fold change [15] | log2 fold change [16] | log2 fold change [17] | log2 fold change [18] | log2 fold change [19] | log2 fold change [20]
SGPL1 (UniProt O95470) | 0.009 | -0.013 | 0.024 | -0.017 | 0.016 | -0.029 | -0.005 | -0.071 | 0.151 | 0.034 | -0.01 | 0.004 | -0.005 | 0.144 | 0 | -0.014 | 0.009 | -0.034 | 0.064 | -0.134
RETSAT (UniProt Q6NUM9) | -0.011 | -0.034 | 0.154 | -0.076 | -0.001 | 0.511 (active) | 0.045 | -0.002 | -0.052 | 0.182 | -0.058 | -0.05 | -0.028 | -0.019 | 0.129 | -0.048 | 0.028 | -0.014 | 0.026 | -0.047
SCLT1 (UniProt Q96NL6) | 0.087 | -0.009 | -0.099 | -0.043 | -0.052 | 0.041 | 0.191 |  |  | 0.098 | -0.007 |  | -0.057 | -0.077 | -0.023 | 0.064 |  | -0.01 |  | 
RPS18 (UniProt P62269) | 0.214 | -0.015 | -0.001 | 0.198 | 0.069 | -0.054 | -0.088 | -0.001 | 0.031 | -0.022 | -0.032 | 0.08 | 0.122 | 0.049 | -0.083 | 0.023 | -0.093 | 0 | 0.069 | -0.145
RAP2C (UniProt Q9Y3L5) | 0.115 | 0.157 | 0.181 | 0.069 | 0.018 | 0.019 | 0.047 | -0.032 | 0.086 | 0.041 | 0.072 | 0.299 (active) | 0.133 | 0.118 | -0.045 | 0.051 | 0.056 | -0.04 | -0.008 | -0.061
SCYL3 isoform 2 (UniProt Q8IZE3) | -0.056 | -0.017 | -0.215 | -0.167 | -0.124 | 0.111 | -0.062 | -0.05 | 0.044 | 0.032 |  | 0.001 | -0.185 | -0.055 |  | 0.031 | -0.047 | 0.021 | -0.053 | 0.173
SEPTIN5 (UniProt G3XAH0) | -0.038 | -0.013 | -0.05 | -0.024 | -0.049 | -0.008 | -0.05 | 0.082 | 0.006 | -0.011 | 0.008 | 0.004 | -0.142 | 0.016 | -0.031 | 0.16 |  | -0.023 | -0.028 | 
SF3B5 (UniProt Q9BWJ5) | -0.115 | -0.056 | 0.029 | 0.008 | -0.189 | -0.064 |  |  | -0.018 | -0.043 | 0.081 | 0.043 | -0.034 | 0.038 | 0.116 | -0.004 | -0.016 | 0.016 | -0.127 | 0
RAB5IF isoform 5 (UniProt Q9BUV8) | 0.034 | -0.01 | -0.042 | -0.011 | 0.062 | -0.051 | -0.054 | 0 | -0.013 | 0.079 | 0.008 | 0.103 | 0.003 | -0.107 | 0.007 | -0.019 | 0.225 | -0.032 | 0.168 | 0.047
RRP36 (UniProt Q96EU6) | 0.428 | 0.054 | -0.007 | 0.203 | 0.164 | -0.011 | -0.319 | -0.016 | 0.208 | -0.132 | 0.115 | 0.108 | 0.271 | 0.098 | -0.073 | -0.024 | -0.04 | 0.143 | 0.264 | -0.118
SACM1L (UniProt Q9NTJ5) | -0.011 | -0.022 | 0.044 | -0.002 | 0.012 | 0.012 | -0.009 | 0 | -0.024 | -0.002 | -0.045 | 0 | -0.102 | -0.083 | 0.016 | 0.006 | 0.044 | 0.034 | -0.068 | -0.017
RMC1 (UniProt Q96DM3) | -0.043 | 0.072 | -0.032 | -0.047 | -0.063 | -0.082 | 0.03 | -0.016 | 0.045 | 0.012 | -0.026 | -0.141 | -0.384 (active) | -0.039 | 0.048 | 0.017 | 0.04 | 0.025 | -0.036 | -0.045
RCOR3 isoform 3 (UniProt Q9P2K3) | 0.023 | 0.039 | -0.019 | 0.001 | -0.09 | -0.022 | -0.056 | 0.006 | -0.119 | 0.09 | 0.019 | -0.067 | -0.129 | -0.177 | 0.1 | 0.127 | 0.115 | -0.043 |  | -0.075
RHOA (UniProt P61586) | -0.149 | -0.051 | 0.154 | 0.001 | 0.001 | 0.014 | 0.04 | 0.012 | 0 | 0.029 | -0.01 | 0.036 | 0.204 | 0.123 | -0.019 | -0.16 | -0.047 | -0.136 | -0.057 | 0.104
RAB3D (UniProt O95716) | -0.142 | -0.052 | 0.01 | 0.066 | 0.221 | -0.116 | 0.075 | -0.201 | 0.065 | 0.285 |  | 0.113 | 0.032 | -0.007 |  | -0.126 | 0.055 | 0.027 |  | 0.051
SAMD4B (UniProt Q5PRF9) | -0.436 | 0.125 | -0.167 | -0.312 | -0.296 | 0.002 | -0.072 | -0.042 | 0.09 |  | -0.459 |  |  |  | 0.133 | -0.069 |  |  | 0.067 | 
ROCK1 (UniProt Q13464) | -0.017 | -0.006 | -0.03 | 0.007 | -0.028 | 0.034 | -0.006 | 0.01 | -0.037 | 0.062 |  | 0.054 | -0.09 | -0.029 | -0.002 | 0.029 | 0.068 |  | -0.054 | 
